High-throughput results as filed in PubChem.
ELG1 DNA repair = qHTS screen for small molecules that inhibit ELG1-dependent DNA repair in human embryonic kidney (HEK293T) cells expressing luciferase-tagged ELG1. Potency, µM (top dose mostly 46.1 µM), hits mostly inhibitors. actives 2.3% (n = 330,000). HEK293T ELG1-luciferase reporter, luminescence, 16 h; DNA damage induced by 5-fluorouridine; further: nearly all actives have a fitted effect of over 55% in size
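Step one: seed 2,000 cells per well. Step two: pin-transfer compound or DMSO alongside 5-fluorouridine. Step three: incubate 16 hr, 37 °C, 5% CO2. Step four: add ONE-Glo, wait 30 min, read luminescence.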
RORgamma inh = qHTS for inhibitors of ROR gamma transcriptional activity. actives 5.4% (n = 310,000). Potency, µM (titrated, usually from 53.6 µM), hits mostly inhibitors. Drosophila S2 Gal4-RORgamma UAS-luciferase reporter, 20 h; further: nearly all actives have a fitted effect of over 60% in size
Target sequence (P51450 whole entry, looked up, the tested form may be a part): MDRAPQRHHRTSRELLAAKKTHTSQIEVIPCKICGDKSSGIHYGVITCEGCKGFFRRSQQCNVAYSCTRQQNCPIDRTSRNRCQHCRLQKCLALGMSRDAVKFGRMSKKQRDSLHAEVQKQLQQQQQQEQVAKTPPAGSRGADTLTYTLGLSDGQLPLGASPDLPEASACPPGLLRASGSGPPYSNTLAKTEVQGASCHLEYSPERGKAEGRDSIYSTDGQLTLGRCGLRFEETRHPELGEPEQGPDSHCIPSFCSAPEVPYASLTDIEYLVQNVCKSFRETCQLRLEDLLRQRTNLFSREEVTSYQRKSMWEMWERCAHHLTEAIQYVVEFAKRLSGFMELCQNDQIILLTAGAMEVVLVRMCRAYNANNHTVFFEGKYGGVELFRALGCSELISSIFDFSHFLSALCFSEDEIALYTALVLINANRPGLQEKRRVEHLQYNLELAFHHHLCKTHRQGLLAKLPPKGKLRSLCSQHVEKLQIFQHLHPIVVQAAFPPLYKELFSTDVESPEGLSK
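Read-out: Photinus luciferase luminescence; inhibitors lower reporter signal. Insect Schneider cells with Gal4-ROR gamma fusion under metallothionein promoter, UAS reporter; 700 uM final copper sulfate induction, 20 hr, ambient temperature.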
Gal4-VP16 FLuc = VP16 counterscreen qHTS for inhibitors of ROR gamma transcriptional activity; Drosophila S2 Gal4-VP16 UAS-luciferase, luminescence, 20 h; Potency, µM (titrated, usually from 53.6 µM), hits mostly inhibitors; actives 3.5% (n = 310,000);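 further: Gal4-VP16 expression switched on by copper sulfate through the metallothionein promoter; nearly all actives have a fitted effect of over 50% in size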
TDP1 cell noCPT = qHTS for Inhibitors of human tyrosyl-DNA phosphodiesterase 1 (TDP1): qHTS in cells in absence of CPT; actives 15% (n = 420,000); DT40 Tdp1-/- hTDP1 cells, no CPT, ATP luminescence, 48 h; Potency, µM (top dose mostly 46.2 µM), usual class: inhibitors; further: nearly all actives have a fitted effect of over 55% in size
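Stably hTDP1-transfected Tdp1-null chicken DT40 cells were treated with library compounds minus camptothecin and grown for at least 48 hr at 37 °C, after which cellular ATP was quantified by luminescence.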
TDP1 cell CPT = qHTS for Inhibitors of human tyrosyl-DNA phosphodiesterase 1 (TDP1): qHTS in cells in presence of CPT. chicken DT40 Tdp1-/-;hTDP1 cells + 20 nM CPT, ATP luminescence, 48 h. Potency, µM (highest dose often 46.2 µM), most hits filed as inhibitors. actives 12% (n = 420,000). AID 686979, 2013; further: nearly all actives have a fitted effect of over 55% in size
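Chicken DT40 Tdp1-/- cells complemented with human TDP1, 400 cells/well, exposed to compounds plus 20 nM camptothecin for at least 48 h at 37 C; viability read as ATP content by CellTiter-Glo luminescence.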
IL1B secr inh = qHTS for Inhibitors of Inflammasome Signaling: IL-1-beta AlphaLISA Primary Screen. activity change, % at 57.5 µM. actives 4.7% (n = 360,000). THP-1 LPS/ATP IL-1B secretion, AlphaLISA, 16 h; stronger effect = lower value. AID 743279, 2014; in the data active means activity change below about -50%; inconclusive means mostly about -30% to -49%
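THP-1 cells pretreated 1 hr with compounds (up to 57.5 uM final), then stimulated with LPS (250 ng/mL final) plus ATP (1.25 mM final); secreted IL-1B measured by AlphaLISA after 16 hr, decreased signal indicating inhibition.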
Of the large screens only hits and unclear results are named; the others gave an inactive call. This is a sample that favours compounds with a hit; in the whole collection about 21% have one here. Unless noted, the call rests on the fitted dose curve; in most records, active means well fitted curve in the direction sought with a large enough effect; inconclusive means small, poorly fitted or top-dose-only effect, or another doubt; inactive means no such curve, though single readings can be large; an effect the other way counts as inactive or inconclusive.

O=c1c2ccccc2nc(-c2ccccc2Cl)n1-c1cccc(O)c1	TDP1 cell noCPT inconclusive, TDP1 cell CPT 20.6µM
CC[C@H](C)[C@H](NC(=O)[C@@H]1CCCN1C(=O)[C@H](CCC(=O)O)NC(=O)[C@@H](NC(=O)[C@H](Cc1ccccc1)NC(=O)[C@@H]1CCCN1C(=O)[C@@H](N)Cc1ccc(O)cc1)C(C)C)C(=O)O	none (no result: ELG1 DNA repair, RORgamma inh, Gal4-VP16 FLuc, IL1B secr inh)
O=c1[nH]c2ccccc2c(=O)n1-c1ccc(Cl)c(Cl)c1	TDP1 cell CPT inconclusive (no result: ELG1 DNA repair, RORgamma inh, Gal4-VP16 FLuc, IL1B secr inh)
CCCC[N+]12CCC(CC1)C(=C(c1ccccc1)c1ccccc1)C2	RORgamma inh inconclusive, Gal4-VP16 FLuc inconclusive, TDP1 cell noCPT 4.1µM, TDP1 cell CPT 4.6µM
C[C@H]1COC(=O)[C@@H](Cc2ccc(F)cc2)CC/C=C/C[C@@H](CC(=O)N(CCO)Cc2ccccc2)C(=O)N1	ELG1 DNA repair inconclusive, TDP1 cell noCPT 23.1µM, TDP1 cell CPT 13µM (no result: RORgamma inh, Gal4-VP16 FLuc)
O=S(=O)(c1ccc(Cl)cc1)N1Cc2cc(Br)ccc2-n2nncc2C1	TDP1 cell noCPT 23.1µM, TDP1 cell CPT 20.6µM (no result: ELG1 DNA repair, RORgamma inh, Gal4-VP16 FLuc)
CCCC(=O)O[C@@H]1[C@@H](C)[C@@]2(O)[C@@H](C=C(CO)C[C@@]3(O)C(=O)C(C)=C[C@@H]23)[C@@H]2C(C)(C)[C@]12OC(=O)CCC	none (no result: ELG1 DNA repair, TDP1 cell noCPT, TDP1 cell CPT, IL1B secr inh)
CCN(CC)c1ccc(C=NN2CCCCCC2)cc1	TDP1 cell noCPT inconclusive, TDP1 cell CPT inconclusive (no result: ELG1 DNA repair, RORgamma inh, Gal4-VP16 FLuc)
COc1ccc(C(=O)Nc2ccccc2-c2nnn(CC(=O)Nc3ccc4c(c3)OCCO4)n2)cc1	ELG1 DNA repair inconclusive, TDP1 cell noCPT inconclusive, TDP1 cell CPT inconclusive
O=S(=O)(c1cc(Cl)cc(Cl)c1)N1Cc2cc(-c3ccccc3)ccc2-n2nncc2C1	TDP1 cell noCPT inconclusive, TDP1 cell CPT inconclusive (no result: ELG1 DNA repair, RORgamma inh, Gal4-VP16 FLuc)
CC(=O)c1cccc(OCC(=O)N2CCN(CC(=O)Nc3cccc(F)c3)CC2)c1	TDP1 cell noCPT inconclusive (no result: RORgamma inh, Gal4-VP16 FLuc)
Cn1cccc1C(=O)OCC(=O)NCc1cccs1	ELG1 DNA repair inconclusive (no result: RORgamma inh, Gal4-VP16 FLuc)
COc1ccccc1N1C(=O)NC(=O)/C(=C\c2cnn(-c3ccccc3)c2)C1=O	TDP1 cell noCPT inconclusive, TDP1 cell CPT inconclusive, IL1B secr inh -90
CC(=O)NCCc1c[nH]c2ccccc12	TDP1 cell noCPT inconclusive
Fc1ccc(CNCCc2ccccc2F)cc1	none
COc1cc(C(=O)N2C[C@H]3C[C@@H](C2)c2cccc(=O)n2C3)cc(OC)c1OC	none
O=C(NCNC(=O)N[C@H]1C(=O)NC(=O)N1CO)N[C@H]1C(=O)NC(=O)N1CO	none (no result: ELG1 DNA repair, TDP1 cell noCPT, TDP1 cell CPT, IL1B secr inh)
C[C@H]1CNC(=O)c2c(C(=O)N3CCN(C(=O)OC(C)(C)C)CC3)ncn21	TDP1 cell noCPT inconclusive, TDP1 cell CPT 26µM (no result: ELG1 DNA repair, RORgamma inh, Gal4-VP16 FLuc)
COc1ccc(-c2cc(=NCCC(=O)O)c3cc(C)ccc3o2)cc1	ELG1 DNA repair inconclusive, IL1B secr inh -58
C=CCCC#N	none (no result: ELG1 DNA repair, TDP1 cell noCPT, TDP1 cell CPT, IL1B secr inh)
COc1cccc(CNCCc2c[nH]c3ccccc23)c1	TDP1 cell noCPT inconclusive, TDP1 cell CPT inconclusive, IL1B secr inh -78
O=C(Nc1c(Cl)cccc1Cl)Oc1cccc2cccnc12	TDP1 cell noCPT 4.6µM, TDP1 cell CPT 4.1µM (no result: ELG1 DNA repair, RORgamma inh, Gal4-VP16 FLuc)
C/C(=N\OC(=O)NC(C)C)c1sc(-c2ccccc2)nc1C	ELG1 DNA repair inconclusive, RORgamma inh inconclusive, TDP1 cell noCPT inconclusive, TDP1 cell CPT inconclusive, IL1B secr inh inconclusive
Cc1cc(C)c(S(=O)(=O)N2Cc3ccccc3-n3nncc3C2)c(C)c1	TDP1 cell noCPT 2.06µM, TDP1 cell CPT 5.17µM (no result: ELG1 DNA repair, RORgamma inh, Gal4-VP16 FLuc)
